Of roughly 7,900 targets only a part is listed; those with a hit were picked by preference. About 0.6% of all pairs of compound and target were hits.
What was measured:
Experiment in all cases: log2 fold change, soluble protein after heating vs DMSO (PISA); higher = thermal stabilisation; K562 cells, 10 uM, 30 min; active = over 0.2 and 3.5 SD of the protein, either way, in both replicates (recomputed)
erlotinib = compound: C#Cc1cccc(Nc2ncnc3cc(OCCOC)c(OCCOC)cc23)c1 [erlotinib]
How it was run: (§1)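 Aliquots of K562 cells (2×10^6 cells/mL) treated with 10 μM compound for 30 min were heated for 3 min over 48°C-58°C. After pooling and extraction in PBS with 0.5% NP-40 at 4°C, soluble protein from a 21,000xg, 90 min spin was quantified by TMTpro 16plex LC-MS/MS with channel sums equalised. Thermal stability is expressed against control samples, from duplicates, as a log2 fold change.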

[1] = compound: C/C(=N\NC(=O)C1=CC(=CC=C1)S(=O)(=O)N2CCOCC2)/C3=C(C=CC(=C3)Cl)O
How it was run: as §1

[2] = compound: C1=CC(=C(C=C1Cl)C2=NC3=NC=CN=C3C(=N2)NC4=CC=NC=C4)F
How it was run: as §1

[3] = compound: C1=CC(=CC=C1C2=NC3=C(N2)C=C(C=C3)C(=O)N)OC4=CC=C(C=C4)Cl
How it was run: as §1

[4] = compound: C1=CC2=C(C=CC(=C2)/C=C\3/C(=O)NC(=NCC4=CC=CS4)S3)N=C1
How it was run: as §1

[5] = compound: C1=CC2=NC=CN=C2C=C1/C=C/3\C(=O)NC(=O)S3
How it was run: as §1

[6] = compound: C1=CC=C(C=C1)C2=NC(=C(N2)C3=CC=NC=C3)C4=CC(=C(C=C4)Cl)O
How it was run: as §1

[7] = compound: C1=CC=C2C(=C1)C3=NNC4=CC=CC(=C43)C2=O
How it was run: as §1

[8] = compound: C1CCN(C1)C(=O)NC2=CC=CC(=C2)NC3=NC=C(C(=N3)NCCC4=CN=CN4)Br
How it was run: as §1

[9] = compound: C1CN(CCC1(CC2=CC=C(C=C2)Cl)N)C3=NC=NC4=C3C=CN4
How it was run: as §1

IRAK-1-4 Inhibitor I = compound: C1COCCN1CCN2C3=CC=CC=C3N=C2NC(=O)C4=CC(=CC=C4)[N+](=O)[O-] [IRAK-1-4 Inhibitor I]
How it was run: as §1

ibrutinib = compound: C=CC(=O)N1CCC[C@@H](n2nc(-c3ccc(Oc4ccccc4)cc3)c3c(N)ncnc32)C1 [ibrutinib]
How it was run: as §1

[10] = compound: CC(=O)c1cnc2ccc(-c3cc(Cl)c(O)c(Cl)c3)nc2c1N[C@H]1CC[C@H](CN(C)C)CC1
How it was run: as §1

ralimetinib = compound: CC(C)(C)Cn1c(N)nc2ccc(-c3[nH]c(C(C)(C)C)nc3-c3ccc(F)cc3)nc21 [ralimetinib]
How it was run: as §1

[11] = compound: CC(C)(O)CC(=O)NCCn1ccc2ncnc(Nc3ccc(Oc4cccc(C(F)(F)F)c4)c(Cl)c3)c21
How it was run: as §1

[12] = compound: CC(C)C1=C2N=C(C=C(N2N=C1)NCC3=CC=CC=C3)NCCCCCCN
How it was run: as §1

[13] = compound: CC(C)C[C@@H](C=O)NC(=O)[C@H](CC(C)C)NC(=O)[C@H](CC(C)C)NC(=O)OCc1ccccc1
How it was run: as §1

pinometostat = compound: CC(C)N(C[C@H]1O[C@@H](n2cnc3c(N)ncnc32)[C@H](O)[C@@H]1O)[C@H]1C[C@@H](CCc2nc3cc(C(C)(C)C)ccc3[nH]2)C1 [pinometostat]
How it was run: as §1

[14] = compound: CC1=C(C(CC(=O)N1)C2=CC=C(C=C2)C(F)(F)F)C(=O)NC3=C(C=C4C(=C3)C=NN4)F
How it was run: as §1

[15] = compound: CC1=C(C2=C(C=C1)C(=O)C3=CC=CC=C3N2CCCN)C
How it was run: as §1

Measured: log2 fold change

IRAK4 (UniProt Q9NWZ3)
Sequence of UniProt Q9NWZ3 (Q9NWZ3 whole entry, looked up): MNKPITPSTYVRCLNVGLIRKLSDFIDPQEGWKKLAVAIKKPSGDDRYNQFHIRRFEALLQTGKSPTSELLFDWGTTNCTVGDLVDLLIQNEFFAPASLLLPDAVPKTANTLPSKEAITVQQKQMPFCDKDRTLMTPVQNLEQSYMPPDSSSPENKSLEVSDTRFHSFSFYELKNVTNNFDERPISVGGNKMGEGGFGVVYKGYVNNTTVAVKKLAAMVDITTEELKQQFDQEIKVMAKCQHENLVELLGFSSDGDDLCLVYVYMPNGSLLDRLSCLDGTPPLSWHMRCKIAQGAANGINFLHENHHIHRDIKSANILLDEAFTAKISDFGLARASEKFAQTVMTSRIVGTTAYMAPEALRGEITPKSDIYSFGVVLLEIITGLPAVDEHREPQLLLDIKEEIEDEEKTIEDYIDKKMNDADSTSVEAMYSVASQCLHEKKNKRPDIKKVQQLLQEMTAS
active: [12] -0.252
inactive: erlotinib 0.041 | [1] -0.009 | [2] 0.068 | [3] -0.038 | [4] 0.059 | [5] -0.023 | [6] 0.011 | [7] -0.004 | [8] 0.069 | [9] -0.074 | IRAK-1-4 Inhibitor I -0.012 | ibrutinib 0.002 | [10] 0.196 | ralimetinib -0.014 | [11] -0.092 | [13] -0.026 | pinometostat 0.065 | [14] 0.02 | [15] -0.002

LSR (UniProt Q86X29)
Sequence of UniProt Q86X29 (Q86X29 whole entry, looked up): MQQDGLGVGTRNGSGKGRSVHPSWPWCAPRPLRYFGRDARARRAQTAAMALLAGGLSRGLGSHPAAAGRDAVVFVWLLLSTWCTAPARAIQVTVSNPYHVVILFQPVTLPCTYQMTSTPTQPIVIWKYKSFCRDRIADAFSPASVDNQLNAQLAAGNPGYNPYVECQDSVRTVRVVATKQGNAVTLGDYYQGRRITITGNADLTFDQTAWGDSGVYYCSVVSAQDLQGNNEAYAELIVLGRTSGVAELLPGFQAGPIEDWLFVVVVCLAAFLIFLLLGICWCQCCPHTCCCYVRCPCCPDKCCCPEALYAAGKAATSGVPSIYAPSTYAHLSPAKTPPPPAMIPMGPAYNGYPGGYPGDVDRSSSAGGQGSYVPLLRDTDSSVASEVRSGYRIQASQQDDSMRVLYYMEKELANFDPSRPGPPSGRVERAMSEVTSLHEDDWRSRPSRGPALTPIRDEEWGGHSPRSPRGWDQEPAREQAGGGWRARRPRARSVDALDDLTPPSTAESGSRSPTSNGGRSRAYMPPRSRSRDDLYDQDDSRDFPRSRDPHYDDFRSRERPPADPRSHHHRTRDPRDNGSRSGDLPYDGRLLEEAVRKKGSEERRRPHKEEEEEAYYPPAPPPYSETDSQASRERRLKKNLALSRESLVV
inactive: erlotinib 0.022 | [1] 0.022 | [2] -0.08 | [3] 0.002 | [4] -0.019 | [5] 0.019 | [6] -0.105 | [7] -0.114 | [8] -0.038 | [9] 0.073 | IRAK-1-4 Inhibitor I 0.053 | ibrutinib 0.006 | [10] -0.139 | ralimetinib -0.009 | [11] 0.058 | [12] 0.093 | [13] 0.086 | pinometostat -0.046 | [14] -0.035 | [15] -0.008

KTN1 (UniProt Q86UP2)
Sequence of UniProt Q86UP2 (Q86UP2 whole entry, looked up): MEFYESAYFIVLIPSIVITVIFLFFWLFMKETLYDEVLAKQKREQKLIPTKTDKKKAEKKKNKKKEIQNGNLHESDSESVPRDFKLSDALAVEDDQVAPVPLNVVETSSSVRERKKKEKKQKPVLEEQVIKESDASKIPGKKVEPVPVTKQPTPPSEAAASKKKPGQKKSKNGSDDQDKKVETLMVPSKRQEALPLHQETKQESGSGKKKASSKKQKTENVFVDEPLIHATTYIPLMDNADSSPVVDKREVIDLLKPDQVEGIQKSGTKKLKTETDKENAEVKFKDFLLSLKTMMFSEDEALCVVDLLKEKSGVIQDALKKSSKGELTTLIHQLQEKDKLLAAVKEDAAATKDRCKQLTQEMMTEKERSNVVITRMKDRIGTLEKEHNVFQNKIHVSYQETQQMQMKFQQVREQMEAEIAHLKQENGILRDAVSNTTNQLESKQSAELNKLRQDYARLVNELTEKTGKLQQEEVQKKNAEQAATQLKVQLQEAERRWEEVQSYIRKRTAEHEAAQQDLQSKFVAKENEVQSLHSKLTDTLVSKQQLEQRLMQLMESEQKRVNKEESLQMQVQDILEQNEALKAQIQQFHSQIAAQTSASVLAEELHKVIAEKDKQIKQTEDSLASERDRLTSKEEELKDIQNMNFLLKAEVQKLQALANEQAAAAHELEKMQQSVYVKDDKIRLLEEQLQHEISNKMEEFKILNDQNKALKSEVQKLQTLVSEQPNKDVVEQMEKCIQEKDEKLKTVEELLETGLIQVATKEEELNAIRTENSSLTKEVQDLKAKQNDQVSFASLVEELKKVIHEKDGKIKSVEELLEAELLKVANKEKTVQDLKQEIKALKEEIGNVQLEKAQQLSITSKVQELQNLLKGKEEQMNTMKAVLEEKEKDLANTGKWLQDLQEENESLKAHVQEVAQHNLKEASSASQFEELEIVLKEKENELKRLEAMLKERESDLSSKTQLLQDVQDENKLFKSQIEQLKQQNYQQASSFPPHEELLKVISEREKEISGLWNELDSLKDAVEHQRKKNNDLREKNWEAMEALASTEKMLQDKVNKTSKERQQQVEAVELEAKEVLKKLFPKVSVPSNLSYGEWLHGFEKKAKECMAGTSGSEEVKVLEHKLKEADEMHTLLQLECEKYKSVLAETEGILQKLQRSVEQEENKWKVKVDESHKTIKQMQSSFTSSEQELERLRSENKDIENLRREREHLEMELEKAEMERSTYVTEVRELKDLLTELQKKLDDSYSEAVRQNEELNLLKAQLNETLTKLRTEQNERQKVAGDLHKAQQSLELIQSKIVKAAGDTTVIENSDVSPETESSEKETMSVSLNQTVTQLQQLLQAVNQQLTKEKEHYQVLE
inactive: erlotinib -0.013 | [1] -0.007 | [2] -0.05 | [3] -0.08 | [4] 0.058 | [5] -0.006 | [6] -0.04 | [7] -0.032 | [8] -0.028 | [9] -0.129 | IRAK-1-4 Inhibitor I -0.066 | ibrutinib -0.029 | [10] 0.065 | ralimetinib 0.098 | [11] 0 | [13] 0.072 | pinometostat 0.102 | [14] -0.019 | [15] 0.071
active: [12] -0.343

MICOS13 (UniProt Q5XKP0)
Sequence of UniProt Q5XKP0 (Q5XKP0 whole entry, looked up): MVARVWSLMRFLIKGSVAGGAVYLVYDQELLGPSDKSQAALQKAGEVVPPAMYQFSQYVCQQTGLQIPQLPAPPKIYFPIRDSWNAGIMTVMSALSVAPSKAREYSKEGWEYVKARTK
inactive: erlotinib 0.008 | [1] 0.018 | [2] 0.053 | [3] -0.007 | [4] 0.001 | [5] 0.039 | [6] 0.051 | [7] 0.052 | [8] 0.007 | [9] 0.023 | IRAK-1-4 Inhibitor I 0.087 | ibrutinib -0.012 | [10] -0.022 | ralimetinib -0.077 | [11] -0.193 | [12] -0.146 | [13] 0.006 | pinometostat -0.023 | [14] -0.009 | [15] -0.008

METTL18 (UniProt O95568)
Sequence of UniProt O95568 (O95568 whole entry, looked up): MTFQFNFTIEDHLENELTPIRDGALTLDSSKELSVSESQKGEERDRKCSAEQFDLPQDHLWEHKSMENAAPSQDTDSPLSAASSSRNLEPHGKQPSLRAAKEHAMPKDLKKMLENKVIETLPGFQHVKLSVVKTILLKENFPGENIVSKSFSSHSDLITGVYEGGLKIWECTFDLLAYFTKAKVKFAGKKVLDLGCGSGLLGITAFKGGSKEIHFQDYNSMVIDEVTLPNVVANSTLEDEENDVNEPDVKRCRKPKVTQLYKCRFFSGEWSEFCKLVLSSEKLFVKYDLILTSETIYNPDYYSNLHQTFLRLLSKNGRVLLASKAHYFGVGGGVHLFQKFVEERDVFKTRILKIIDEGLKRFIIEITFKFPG
inactive: erlotinib -0.042 | [1] -0.037 | [2] -0.08 | [3] 0.027 | [4] 0.038 | [5] 0.046 | [6] -0.039 | [7] -0.06 | [8] 0.028 | [9] 0.078 | IRAK-1-4 Inhibitor I 0.01 | ibrutinib 0.019 | [10] 0.013 | ralimetinib -0.036 | [11] 0.016 | [12] -0.009 | [13] -0.003 | pinometostat 0.023 | [14] 0.065 | [15] 0.072

MAP2K3 isoform 3 (UniProt P46734)
Sequence of UniProt P46734 (P46734 whole entry, looked up): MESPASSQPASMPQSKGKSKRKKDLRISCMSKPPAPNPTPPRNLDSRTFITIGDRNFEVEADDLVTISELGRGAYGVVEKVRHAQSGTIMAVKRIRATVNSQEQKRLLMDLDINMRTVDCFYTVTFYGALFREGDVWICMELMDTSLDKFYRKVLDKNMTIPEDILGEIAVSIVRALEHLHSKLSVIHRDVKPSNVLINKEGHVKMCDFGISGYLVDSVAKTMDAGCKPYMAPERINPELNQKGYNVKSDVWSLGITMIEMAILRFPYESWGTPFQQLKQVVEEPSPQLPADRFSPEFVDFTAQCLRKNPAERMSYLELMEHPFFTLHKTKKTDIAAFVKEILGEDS
active: [10] -0.457
inactive: erlotinib -0.011 | [1] 0.05 | [2] 0.002 | [3] 0.009 | [4] 0.036 | [5] 0.017 | [6] 0.046 | [7] -0.057 | [8] 0.016 | [9] -0.006 | IRAK-1-4 Inhibitor I 0.012 | ibrutinib 0.032 | ralimetinib 0.02 | [11] 0.059 | [12] -0.035 | [13] -0.022 | pinometostat -0.012 | [14] 0.064 | [15] -0.032

ILF2 (UniProt Q12905)
Sequence of UniProt Q12905 (Q12905 whole entry, looked up): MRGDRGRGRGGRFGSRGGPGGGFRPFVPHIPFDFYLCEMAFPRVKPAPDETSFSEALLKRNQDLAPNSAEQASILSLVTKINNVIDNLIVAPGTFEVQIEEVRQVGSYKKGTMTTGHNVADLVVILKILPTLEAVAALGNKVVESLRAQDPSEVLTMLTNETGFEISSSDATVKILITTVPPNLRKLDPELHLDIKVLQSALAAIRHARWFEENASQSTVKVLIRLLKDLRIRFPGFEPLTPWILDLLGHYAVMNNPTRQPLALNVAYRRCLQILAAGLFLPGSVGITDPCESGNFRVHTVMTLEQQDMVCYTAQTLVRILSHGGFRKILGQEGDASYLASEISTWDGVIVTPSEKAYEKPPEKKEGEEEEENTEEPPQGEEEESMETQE
inactive: erlotinib -0.098 | [1] -0.087 | [2] -0.214 | [3] 0.009 | [4] -0.088 | [5] 0.066 | [6] -0.035 | [7] -0.011 | [8] -0.005 | [9] -0.175 | IRAK-1-4 Inhibitor I -0.095 | ibrutinib 0.027 | [10] 0.155 | ralimetinib 0.131 | [11] 0.082 | [12] 0.318 | [13] -0.024 | pinometostat 0.064 | [14] -0.014 | [15] 0.204

LRPPRC (UniProt P42704)
active: [12] -1.09
inactive: erlotinib 0.265 | [1] 0.526 | [2] 0.002 | [3] -0.255 | [4] 0.204 | [5] -0.148 | [6] 0.185 | [7] -0.223 | [8] -0.133 | [9] -0.197 | IRAK-1-4 Inhibitor I -0.18 | ibrutinib -0.013 | [10] -0.439 | ralimetinib -0.144 | [11] -0.891 | [13] 0.059 | pinometostat 0 | [14] 0.062 | [15] -0.252

MAPK12 (UniProt P53778)
inactive: erlotinib -0.039 | [1] -0.033 | [2] -0.093 | [3] -0.053 | [4] 0.008 | [5] -0.074 | [6] 0.073 | [7] 0.003 | [8] 0.087 | [9] 0.024 | IRAK-1-4 Inhibitor I 0.074 | ibrutinib 0.066 | [10] 0.201 | ralimetinib -0.046 | [11] 0.001 | [12] 0.388 | [13] -0.005 | pinometostat -0.004 | [14] 0.207 | [15] -0.025

MAP1LC3B2 (UniProt A6NCE7)
inactive: erlotinib 0.009 | [1] 0.093 | [2] 0.038 | [3] 0 | [4] -0.031 | [5] 0.052 | [6] 0.016 | [7] 0.083 | [8] -0.002 | [9] 0.036 | IRAK-1-4 Inhibitor I -0.002 | ibrutinib -0.053 | [10] -0.059 | ralimetinib -0.026 | [11] 0.008 | [12] -0.087 | [13] 0.009 | pinometostat -0.008 | [14] -0.041 | [15] -0.01

MARCKSL1 (UniProt P49006)
Sequence of UniProt P49006 (P49006 whole entry, looked up): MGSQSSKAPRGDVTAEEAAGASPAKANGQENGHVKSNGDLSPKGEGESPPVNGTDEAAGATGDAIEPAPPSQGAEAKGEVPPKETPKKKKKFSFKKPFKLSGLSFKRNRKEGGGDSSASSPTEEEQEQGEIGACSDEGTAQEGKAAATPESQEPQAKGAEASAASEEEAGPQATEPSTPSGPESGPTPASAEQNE
inactive: erlotinib -0.001 | [1] 0.072 | [2] -0.047 | [3] -0.02 | [4] -0.031 | [5] -0.039 | [6] -0.015 | [7] -0.063 | [8] -0.005 | [9] 0.039 | IRAK-1-4 Inhibitor I 0.041 | ibrutinib 0 | [10] -0.039 | ralimetinib -0.069 | [11] 0.106 | [12] 0.006 | [13] -0.034 | pinometostat -0.017 | [14] -0.031 | [15] 0.028

LUC7L (UniProt Q9NQ29)
Sequence of UniProt Q9NQ29 (Q9NQ29 whole entry, looked up): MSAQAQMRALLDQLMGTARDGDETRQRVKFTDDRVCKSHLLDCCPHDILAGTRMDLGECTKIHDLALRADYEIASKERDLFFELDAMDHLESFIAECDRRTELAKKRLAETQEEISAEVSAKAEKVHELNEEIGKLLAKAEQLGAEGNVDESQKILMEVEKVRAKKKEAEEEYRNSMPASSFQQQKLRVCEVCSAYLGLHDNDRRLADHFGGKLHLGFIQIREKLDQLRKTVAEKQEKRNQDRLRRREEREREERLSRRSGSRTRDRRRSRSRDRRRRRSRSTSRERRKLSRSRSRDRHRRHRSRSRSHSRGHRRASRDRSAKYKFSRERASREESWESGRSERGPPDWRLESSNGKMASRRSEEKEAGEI
inactive: erlotinib -0.084 | [1] 0.043 | [2] -0.092 | [3] 0.114 | [4] -0.062 | [5] -0.003 | [6] -0.105 | [7] -0.016 | [8] -0.016 | [9] -0.035 | IRAK-1-4 Inhibitor I -0.098 | ibrutinib 0.027 | [10] -0.137 | ralimetinib 0.009 | [11] 0.08 | [12] -0.007 | [13] 0.021 | pinometostat 0.101 | [14] 0.083 | [15] -0.056

KCTD10 (UniProt Q9H3F6)
Sequence of UniProt Q9H3F6 (Q9H3F6 whole entry, looked up): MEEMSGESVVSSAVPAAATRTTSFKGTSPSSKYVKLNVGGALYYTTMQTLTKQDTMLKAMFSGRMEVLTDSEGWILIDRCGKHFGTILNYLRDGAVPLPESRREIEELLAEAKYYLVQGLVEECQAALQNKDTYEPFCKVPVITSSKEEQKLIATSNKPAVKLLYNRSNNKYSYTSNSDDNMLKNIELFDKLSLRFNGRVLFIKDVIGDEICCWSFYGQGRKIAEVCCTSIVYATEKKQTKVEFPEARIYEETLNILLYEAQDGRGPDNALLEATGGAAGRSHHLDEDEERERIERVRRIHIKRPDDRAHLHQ
inactive: erlotinib -0.041 | [1] 0.159 | [2] -0.051 | [3] 0.014 | [4] -0.021 | [5] 0.049 | [6] -0.171 | [7] 0.045 | [8] -0.027 | [9] -0.055 | IRAK-1-4 Inhibitor I 0.01 | ibrutinib 0.024 | [10] -0.037 | ralimetinib -0.049 | [11] 0.043 | [13] -0.02 | pinometostat -0.021 | [14] -0.017 | [15] -0.034
active: [12] 0.277

MCCC2 (UniProt Q9HCC0)
inactive: erlotinib 0.019 | [1] 0.123 | [2] 0.03 | [3] 0.004 | [4] -0.04 | [5] 0.011 | [6] 0.047 | [7] 0.004 | [8] 0.004 | [9] 0.035 | IRAK-1-4 Inhibitor I 0.046 | ibrutinib 0.019 | [10] 0.047 | ralimetinib -0.015 | [11] 0.027 | [12] 0.024 | [13] -0.04 | pinometostat -0.05 | [14] 0 | [15] 0.003

LYPLA2 (UniProt O95372)
Sequence of UniProt O95372 (O95372 whole entry, looked up): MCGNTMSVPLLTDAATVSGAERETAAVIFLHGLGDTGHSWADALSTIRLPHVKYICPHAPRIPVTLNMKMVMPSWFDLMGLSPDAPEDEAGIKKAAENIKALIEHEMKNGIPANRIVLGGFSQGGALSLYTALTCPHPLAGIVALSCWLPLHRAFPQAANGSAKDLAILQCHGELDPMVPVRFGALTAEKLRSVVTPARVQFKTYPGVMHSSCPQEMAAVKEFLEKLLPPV
active: [2] 0.345
inactive: erlotinib -0.008 | [1] 0.021 | [3] -0.01 | [4] 0.081 | [5] 0.097 | [6] 0.14 | [7] -0.016 | [8] -0.084 | [9] -0.122 | IRAK-1-4 Inhibitor I 0.062 | ibrutinib 0.003 | [10] -0.134 | ralimetinib -0.036 | [11] -0.106 | [12] -0.04 | [13] -0.056 | pinometostat -0.067 | [14] -0.021 | [15] 0.197
